The target in assay [1] is T1, Serine/threonine-protein kinase TBK1 (Homo sapiens) (UniProt Q9UHD2).
T1 sequence (whole entry): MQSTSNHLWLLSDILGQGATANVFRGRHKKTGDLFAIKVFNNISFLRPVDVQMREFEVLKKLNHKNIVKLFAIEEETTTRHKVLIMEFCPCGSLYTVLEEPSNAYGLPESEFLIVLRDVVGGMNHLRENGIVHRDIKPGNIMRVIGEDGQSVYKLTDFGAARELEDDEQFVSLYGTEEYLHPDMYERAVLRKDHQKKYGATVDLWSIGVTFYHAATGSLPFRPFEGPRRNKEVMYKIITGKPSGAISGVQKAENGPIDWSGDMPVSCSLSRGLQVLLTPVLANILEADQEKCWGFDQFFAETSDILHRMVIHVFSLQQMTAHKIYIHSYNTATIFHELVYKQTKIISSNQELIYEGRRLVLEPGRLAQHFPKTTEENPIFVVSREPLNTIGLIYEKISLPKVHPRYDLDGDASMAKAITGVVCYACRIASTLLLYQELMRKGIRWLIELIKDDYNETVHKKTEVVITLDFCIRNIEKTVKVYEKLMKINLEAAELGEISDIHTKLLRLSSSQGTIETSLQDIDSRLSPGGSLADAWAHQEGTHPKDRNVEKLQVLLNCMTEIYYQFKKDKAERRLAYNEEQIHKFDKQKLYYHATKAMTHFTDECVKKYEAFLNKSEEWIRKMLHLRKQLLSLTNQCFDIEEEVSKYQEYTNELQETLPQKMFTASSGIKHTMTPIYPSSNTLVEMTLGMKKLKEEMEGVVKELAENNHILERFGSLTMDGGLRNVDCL
The following applies: at 10 µM.

The target in assay [2] is T2, TGF-beta receptor type-1 (Homo sapiens) (UniProt P36897).
T2 sequence (whole entry): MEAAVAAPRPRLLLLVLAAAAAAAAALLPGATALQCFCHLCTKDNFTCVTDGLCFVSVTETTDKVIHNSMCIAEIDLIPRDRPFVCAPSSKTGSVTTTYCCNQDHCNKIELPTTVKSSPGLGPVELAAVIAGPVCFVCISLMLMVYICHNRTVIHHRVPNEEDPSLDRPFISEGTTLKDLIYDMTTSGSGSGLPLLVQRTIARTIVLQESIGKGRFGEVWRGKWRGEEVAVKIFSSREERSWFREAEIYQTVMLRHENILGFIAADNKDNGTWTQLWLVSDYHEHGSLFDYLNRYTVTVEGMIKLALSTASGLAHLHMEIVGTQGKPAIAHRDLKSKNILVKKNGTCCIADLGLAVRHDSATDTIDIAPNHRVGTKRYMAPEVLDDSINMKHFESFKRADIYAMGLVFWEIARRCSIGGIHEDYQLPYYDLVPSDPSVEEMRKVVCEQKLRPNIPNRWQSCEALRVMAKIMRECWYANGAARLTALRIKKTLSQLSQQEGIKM
To be noted: at 1 µM.

Assay [3] concerns the target T2, TGF-beta receptor type-1 (Homo sapiens). To be noted: at 10 µM.
Assay [4] deals with Insulin-like growth factor 1 receptor (Homo sapiens) (UniProt P08069). The following applies: at 1 µM.
Assay [5] shares this target. To be noted: at 10 µM.
The target of assay [6] is T3, Inhibitor of nuclear factor kappa-B kinase subunit alpha (Homo sapiens) (UniProt O15111).
T3 sequence (whole entry): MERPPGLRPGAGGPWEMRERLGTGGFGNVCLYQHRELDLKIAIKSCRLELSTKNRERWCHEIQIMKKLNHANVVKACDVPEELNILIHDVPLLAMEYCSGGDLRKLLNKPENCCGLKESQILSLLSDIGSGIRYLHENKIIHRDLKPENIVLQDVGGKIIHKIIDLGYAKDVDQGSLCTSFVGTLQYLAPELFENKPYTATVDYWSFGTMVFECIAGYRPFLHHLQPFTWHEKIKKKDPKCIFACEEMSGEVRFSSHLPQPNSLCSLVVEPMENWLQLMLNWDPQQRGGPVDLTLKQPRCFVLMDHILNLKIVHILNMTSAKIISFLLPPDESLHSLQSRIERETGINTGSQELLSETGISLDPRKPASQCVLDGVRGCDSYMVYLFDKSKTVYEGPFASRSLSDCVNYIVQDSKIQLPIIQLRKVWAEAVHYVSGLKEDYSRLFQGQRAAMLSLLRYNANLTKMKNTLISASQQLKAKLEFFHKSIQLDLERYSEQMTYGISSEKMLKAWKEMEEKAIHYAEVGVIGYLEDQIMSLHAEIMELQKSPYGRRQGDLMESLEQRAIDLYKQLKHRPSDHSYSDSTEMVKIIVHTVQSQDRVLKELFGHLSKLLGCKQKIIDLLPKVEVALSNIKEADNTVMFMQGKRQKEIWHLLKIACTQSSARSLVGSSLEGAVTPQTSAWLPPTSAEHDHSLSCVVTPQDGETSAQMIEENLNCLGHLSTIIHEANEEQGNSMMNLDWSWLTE
To be noted: at 1 µM.

For assay [7], the target named is T3, Inhibitor of nuclear factor kappa-B kinase subunit alpha (Homo sapiens). The following applies: at 10 µM.
Assay [8] addresses T4, Inhibitor of nuclear factor kappa-B kinase subunit beta (Homo sapiens) (UniProt O14920).
T4 sequence (whole entry): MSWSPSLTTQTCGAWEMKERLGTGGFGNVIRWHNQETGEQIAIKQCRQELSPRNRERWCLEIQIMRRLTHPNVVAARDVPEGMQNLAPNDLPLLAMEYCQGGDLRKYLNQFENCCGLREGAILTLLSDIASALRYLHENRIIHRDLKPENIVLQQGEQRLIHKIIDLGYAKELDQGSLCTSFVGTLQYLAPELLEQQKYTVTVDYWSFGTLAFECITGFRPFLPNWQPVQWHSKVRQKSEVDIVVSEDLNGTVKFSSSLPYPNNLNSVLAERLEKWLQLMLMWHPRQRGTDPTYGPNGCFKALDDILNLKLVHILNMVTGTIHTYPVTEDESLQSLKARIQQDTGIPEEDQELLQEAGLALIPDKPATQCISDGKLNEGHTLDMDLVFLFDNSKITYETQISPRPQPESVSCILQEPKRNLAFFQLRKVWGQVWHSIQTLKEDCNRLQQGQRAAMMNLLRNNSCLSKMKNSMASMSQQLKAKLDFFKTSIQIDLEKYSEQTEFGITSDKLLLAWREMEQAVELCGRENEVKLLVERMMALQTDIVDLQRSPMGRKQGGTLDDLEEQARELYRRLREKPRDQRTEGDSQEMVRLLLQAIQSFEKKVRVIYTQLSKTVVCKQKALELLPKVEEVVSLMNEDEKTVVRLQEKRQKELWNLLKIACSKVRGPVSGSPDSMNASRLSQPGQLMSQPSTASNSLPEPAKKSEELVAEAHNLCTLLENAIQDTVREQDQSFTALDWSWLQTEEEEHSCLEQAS
The following applies: at 1 µM.

Assay [9] deals with T4, Inhibitor of nuclear factor kappa-B kinase subunit beta (Homo sapiens). To be noted: at 10 µM.
Assay [10] addresses Insulin receptor (Homo sapiens) (UniProt P06213). To be noted: at 1 µM.

Sequence of Insulin-like growth factor 1 receptor (Homo sapiens) (P08069 31-736 limits assumed): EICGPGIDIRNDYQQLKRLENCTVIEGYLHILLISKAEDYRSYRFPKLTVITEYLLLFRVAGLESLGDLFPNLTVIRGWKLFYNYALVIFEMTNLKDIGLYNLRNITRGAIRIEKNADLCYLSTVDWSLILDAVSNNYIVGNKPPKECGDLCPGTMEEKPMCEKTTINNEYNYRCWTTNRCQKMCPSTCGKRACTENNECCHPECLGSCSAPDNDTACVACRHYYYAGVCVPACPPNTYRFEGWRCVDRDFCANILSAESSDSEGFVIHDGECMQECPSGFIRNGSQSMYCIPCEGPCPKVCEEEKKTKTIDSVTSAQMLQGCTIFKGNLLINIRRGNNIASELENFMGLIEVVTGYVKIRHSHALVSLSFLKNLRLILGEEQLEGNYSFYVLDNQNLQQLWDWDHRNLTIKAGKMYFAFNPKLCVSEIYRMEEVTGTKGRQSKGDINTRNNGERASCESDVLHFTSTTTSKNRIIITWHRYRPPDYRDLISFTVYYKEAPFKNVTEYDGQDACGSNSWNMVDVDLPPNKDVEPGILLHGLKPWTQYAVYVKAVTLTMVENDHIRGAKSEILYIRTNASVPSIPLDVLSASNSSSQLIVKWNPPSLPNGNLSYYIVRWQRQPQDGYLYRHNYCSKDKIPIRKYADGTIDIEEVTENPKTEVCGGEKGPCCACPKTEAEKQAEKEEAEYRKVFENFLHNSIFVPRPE
Sequence of Insulin-like growth factor 1 receptor (Homo sapiens) (P08069 741-1367 limits assumed): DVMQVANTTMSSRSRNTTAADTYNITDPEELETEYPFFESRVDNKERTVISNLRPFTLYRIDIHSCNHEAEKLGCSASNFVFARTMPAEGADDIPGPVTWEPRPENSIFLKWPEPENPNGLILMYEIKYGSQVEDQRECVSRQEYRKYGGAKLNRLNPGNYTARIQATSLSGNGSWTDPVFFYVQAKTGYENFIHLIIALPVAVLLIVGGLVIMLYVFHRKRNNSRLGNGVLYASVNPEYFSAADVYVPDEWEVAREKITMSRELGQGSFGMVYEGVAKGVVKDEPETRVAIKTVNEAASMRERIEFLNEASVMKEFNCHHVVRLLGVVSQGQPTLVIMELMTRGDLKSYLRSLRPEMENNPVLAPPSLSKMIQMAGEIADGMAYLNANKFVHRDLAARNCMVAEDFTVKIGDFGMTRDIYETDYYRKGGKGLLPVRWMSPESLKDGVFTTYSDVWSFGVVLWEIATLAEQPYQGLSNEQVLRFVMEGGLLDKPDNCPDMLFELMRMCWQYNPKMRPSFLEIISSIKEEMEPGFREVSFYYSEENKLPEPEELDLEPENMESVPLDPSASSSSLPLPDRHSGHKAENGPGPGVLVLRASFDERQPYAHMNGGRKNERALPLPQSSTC
Sequence of Insulin receptor (Homo sapiens) (P06213 28-758 limits assumed): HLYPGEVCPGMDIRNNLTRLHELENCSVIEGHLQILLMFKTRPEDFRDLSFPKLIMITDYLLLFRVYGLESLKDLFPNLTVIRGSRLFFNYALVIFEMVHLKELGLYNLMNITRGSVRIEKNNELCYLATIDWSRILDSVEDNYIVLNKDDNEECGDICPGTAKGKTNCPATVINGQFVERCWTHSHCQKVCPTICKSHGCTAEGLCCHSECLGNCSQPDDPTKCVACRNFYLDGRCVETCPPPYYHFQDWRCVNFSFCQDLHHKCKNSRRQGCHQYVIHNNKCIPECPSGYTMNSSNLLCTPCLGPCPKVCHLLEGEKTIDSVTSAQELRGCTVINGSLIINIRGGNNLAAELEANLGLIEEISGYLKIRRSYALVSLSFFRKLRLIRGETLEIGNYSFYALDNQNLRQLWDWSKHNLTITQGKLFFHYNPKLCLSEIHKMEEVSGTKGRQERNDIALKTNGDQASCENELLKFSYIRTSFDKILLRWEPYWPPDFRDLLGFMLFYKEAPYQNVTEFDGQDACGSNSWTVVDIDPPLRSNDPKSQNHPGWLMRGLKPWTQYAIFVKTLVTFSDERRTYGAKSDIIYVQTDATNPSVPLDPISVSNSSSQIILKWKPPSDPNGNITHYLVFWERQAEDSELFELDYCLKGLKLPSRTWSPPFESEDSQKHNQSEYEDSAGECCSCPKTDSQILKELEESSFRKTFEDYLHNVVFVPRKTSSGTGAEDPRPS
Sequence of Insulin receptor (Homo sapiens) (P06213 763-1382 limits assumed): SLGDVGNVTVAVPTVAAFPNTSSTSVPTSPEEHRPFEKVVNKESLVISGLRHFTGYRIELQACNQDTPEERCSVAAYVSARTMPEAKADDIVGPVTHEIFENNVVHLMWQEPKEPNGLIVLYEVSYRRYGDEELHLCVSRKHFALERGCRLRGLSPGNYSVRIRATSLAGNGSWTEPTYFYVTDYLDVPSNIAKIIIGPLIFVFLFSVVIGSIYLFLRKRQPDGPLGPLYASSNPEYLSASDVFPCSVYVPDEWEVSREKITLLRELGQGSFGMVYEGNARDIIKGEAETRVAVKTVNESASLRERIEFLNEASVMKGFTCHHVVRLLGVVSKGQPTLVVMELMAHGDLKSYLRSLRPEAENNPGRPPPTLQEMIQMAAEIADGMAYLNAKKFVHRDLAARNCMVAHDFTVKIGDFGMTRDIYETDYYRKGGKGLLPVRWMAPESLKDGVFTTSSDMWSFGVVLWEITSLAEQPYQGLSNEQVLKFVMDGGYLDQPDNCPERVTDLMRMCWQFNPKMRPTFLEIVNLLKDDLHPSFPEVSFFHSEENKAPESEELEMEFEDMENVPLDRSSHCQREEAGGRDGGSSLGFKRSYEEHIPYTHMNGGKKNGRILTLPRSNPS

Consider `N#C/C(=C(\N)Sc1ccc(N)cc1)c1ccccc1C(F)(F)F`, for which the residual activity came out at 16% in assay [1]; 101% in assay [2]; 95% in assay [3]; 103% in [4]; 102% in [5]; 101% in assay [6]. Further, the residual activity in assay [7] was 121%; in assay [8], 106%; in assay [9], 109%; in [10], 113%.

The term residual activity denotes the signal under treatment as a percentage of the control signal.

Values taken from ChEMBL document CHEMBL2218924, “A broad activity screen in support of a chemogenomic map for kinase signalling research and drug discovery” (Biochem J, 2013).
